According to ChEMBL document CHEMBL1157539, “Thousands of chemical starting points for antimalarial lead identification” (Nature, 2010):

Experiments:
Assay type in all cases: functional
[1] = system: Plasmodium falciparum; test: GSK_TCMDC: Inhibition of Plasmodium falciparum 3D7 in whole red blood cells, using parasite LDH activity as an index of growth. Test compounds present at 2uM
[2] = system: HepG2; test: GSK_TCMDC: Percent inhibition of human HepG2 cell line. Test compounds present at 10uM.
[3] = system: Plasmodium falciparum; test: GSK_TCMDC: Inhibition of Plasmodium falciparum Dd2 in whole red blood cells, using parasite LDH activity as an index of growth. Test compounds present at 2uM

Structure (SMILES) | Inhibition [1] | Inhibition [2] | Inhibition [3]
COc1ccc(CCN2CC[C@H](CNc3nc(-c4ccccc4)nc4ccccc34)C2)cc1S(N)(=O)=O.O=C(O)C(F)(F)F | 85% | 54% | 
COc1ccc(/N=C(\N)Nc2ccccc2)nc1Cc1ccccc1 | 81% | 17% | 
Cc1ccc(-n2c(C)cc(C(=O)CN3C(=O)NC(Cc4ccccc4)C3=O)c2C)cc1 (stereo not drawn) | 82% | 0% | 
CO/N=C(\C)c1ccc2c(c1)CCN(CCC1CCC(NC(=O)c3cccc(-c4noc(C)n4)c3)CC1)CC2.Cl (stereo not drawn) | 90% | 42% | 
O=C(CN1C(=O)CC1S(=O)(=O)Cc1ccco1)NCCCCCCc1ccc(F)cc1 (stereo not drawn) | 95% | 0% | 
c1ccc2sc(-c3csc(Nc4ccncc4)n3)nc2c1 | 86% | 0% | 
CCS(=O)(=O)c1ccc(/C(=N/OC)c2ccc[nH]2)cc1 | 85% | 0% | 
CCN(CC)CCCN(C(=O)Nc1cc(F)cc(F)c1)c1nc(-c2ccc(F)cc2)cs1 | 82% | 27% | 
Cc1ccc(Nc2c3ccccc3nc3ccc(C)cc23)cc1 | 88% | 26% | 
Cc1nc(Nc2ccc(F)cc2)nc(N2CCc3ccccc3[C@@H]2C)c1C.Cl | 92% | 12% | 
COc1cccc(-c2cc3c(NCc4ccncc4)nccc3s2)c1 | 87% | 0% | 
O=[N+]([O-])c1ccc(-n2nc(-c3cccnc3)n(Cc3ccco3)c2=S)c(Cl)c1 | 95% | 13% | 
CCCCNC(=O)C1CCCN(C(=O)c2ccc(O)c(-c3ccc(Cl)c(Cl)c3)c2)C1 (stereo not drawn) | 83% | 3% | 
CC(C)C(=O)NC(NC(=S)Nc1ccc(Br)cc1)C(Cl)(Cl)Cl (stereo not drawn) | 93% | 0% | 
Cc1ccc(-c2cnc3[nH]cc(-c4ccc(C(=O)O)c(C)c4)c3c2)cc1C.O=C(O)C(F)(F)F | 96% | 37% | 
O=C(NNC(=O)c1ccc(CN2CCC(c3nc4ccccc4[nH]3)CC2)cc1)Nc1ccc(Oc2ccccc2)cc1.O=C(O)C(F)(F)F | 86% | 0% | 
O=C(Nc1ccc(C(F)(F)F)cc1)c1cc(Cl)cc2nc(C(F)(F)F)[nH]c12 | 100% | 86% | 

Structure (SMILES) | Inhibition [1] | Inhibition [2] | Inhibition [3]
COc1c(C2CCN(CCCCNC(=O)C=Cc3ccccc3C(F)(F)F)CC2)ccc2c1CCCC2 | 96% | 98% | 
COc1cccc(-c2nc(Nc3ccncc3)c3ncn(C)c3n2)c1.O=C(O)C(F)(F)F | 94% | 14% | 
Cc1ccccc1Oc1ccc(Nc2ccnc(Nc3cccc(C(N)=O)c3)n2)cc1C(F)(F)F.Cl | 81% | 9% | 
Cl.Oc1cccc(Nc2ccnc3cc(-c4nccs4)ccc23)c1 | 98% | 0% | 
CCn1c(-c2nonc2N)nc2c(-c3cccc(NC(=O)NCc4ccccc4)c3)ncc(OCCCN)c21.O=C(O)C(F)(F)F | 99% | 5% | 
Cc1cc2c(cc1C(F)(F)F)N(C(=O)Nc1ccc(C(=O)NCCN3CCCC3)cc1)CC2 | 100% | 10% | 
Cc1nc(Cl)c2c(-c3ccccc3)csc2n1 | 84% | 0% | 
Nc1[nH]c2ccccc2c(=O)c1-c1nc2ccccc2s1 | 97% | 16% | 
O=C(NCCCCN1CCC(c2ccc3c(c2OCCOCCO)CCCC3)CC1)c1ccc(-c2ccc(C(F)(F)F)cc2)cc1 | 97% | 44% | 
CNC(=O)c1ccc(/C=C/C(=O)N2CCc3ccc(-c4ccccc4)cc3C2c2cccc(C(F)(F)F)c2)cc1 (stereo not drawn) | 91% | 9% | 
COc1ccc(CN2CCN(CC(=O)Nc3cc(Cl)ccc3-n3cncn3)CC2)cc1F | 93% | 0% | 
O=C(O)CCSc1ncnc2[nH]cnc12 | 100% | 7% | 
COc1cc(Cc2cnc(N)nc2N)ccc1OCc1csc(-c2ccc(Cl)cc2)n1 | 93% | 39% | 
CC(Sc1nnc(-c2ccccc2Br)[nH]1)C(=O)Nc1ccc(F)cc1 (stereo not drawn) | 90% | 0% | 
CN(C)c1ccc(NC(=O)Nc2ccnc3ccccc23)cc1Br.Cl | 98% | 21% | 
COc1cc2ncnc(Nc3ccc(OC(F)(F)c4ccccc4)cc3)c2cc1OC.Cl | 91% | 14% | 
CCN(CC)CCCC(C)Nc1ccnc2cc(Cl)ccc12.O=P(O)(O)O.O=P(O)(O)O (stereo not drawn) [CHLOROQUINE PHOSPHATE] |  | 12% | 96%
